Data on 1 compound can be found in the supplement of paper PMC11732987, “Enantioselective OTUD7B fragment discovery through chemoproteomics screening and high-throughput optimisation” (Communications Chemistry, 2025).

Common to all, as to assay: log2 ratio of Biotin-Ahx-Ub-VS probe labelling (fragment/DMSO); higher = less target engagement (more negative = stronger competition), active = hit call of the paper (q ≤ 0.05, log2 ratio ≤ -1)
Settings in all cases: compound concentration: 200 uM; treatment time: 3 h

In one experiment the target is T1, USP42 (UniProt Q9H9J4).
T1 sequence (whole entry): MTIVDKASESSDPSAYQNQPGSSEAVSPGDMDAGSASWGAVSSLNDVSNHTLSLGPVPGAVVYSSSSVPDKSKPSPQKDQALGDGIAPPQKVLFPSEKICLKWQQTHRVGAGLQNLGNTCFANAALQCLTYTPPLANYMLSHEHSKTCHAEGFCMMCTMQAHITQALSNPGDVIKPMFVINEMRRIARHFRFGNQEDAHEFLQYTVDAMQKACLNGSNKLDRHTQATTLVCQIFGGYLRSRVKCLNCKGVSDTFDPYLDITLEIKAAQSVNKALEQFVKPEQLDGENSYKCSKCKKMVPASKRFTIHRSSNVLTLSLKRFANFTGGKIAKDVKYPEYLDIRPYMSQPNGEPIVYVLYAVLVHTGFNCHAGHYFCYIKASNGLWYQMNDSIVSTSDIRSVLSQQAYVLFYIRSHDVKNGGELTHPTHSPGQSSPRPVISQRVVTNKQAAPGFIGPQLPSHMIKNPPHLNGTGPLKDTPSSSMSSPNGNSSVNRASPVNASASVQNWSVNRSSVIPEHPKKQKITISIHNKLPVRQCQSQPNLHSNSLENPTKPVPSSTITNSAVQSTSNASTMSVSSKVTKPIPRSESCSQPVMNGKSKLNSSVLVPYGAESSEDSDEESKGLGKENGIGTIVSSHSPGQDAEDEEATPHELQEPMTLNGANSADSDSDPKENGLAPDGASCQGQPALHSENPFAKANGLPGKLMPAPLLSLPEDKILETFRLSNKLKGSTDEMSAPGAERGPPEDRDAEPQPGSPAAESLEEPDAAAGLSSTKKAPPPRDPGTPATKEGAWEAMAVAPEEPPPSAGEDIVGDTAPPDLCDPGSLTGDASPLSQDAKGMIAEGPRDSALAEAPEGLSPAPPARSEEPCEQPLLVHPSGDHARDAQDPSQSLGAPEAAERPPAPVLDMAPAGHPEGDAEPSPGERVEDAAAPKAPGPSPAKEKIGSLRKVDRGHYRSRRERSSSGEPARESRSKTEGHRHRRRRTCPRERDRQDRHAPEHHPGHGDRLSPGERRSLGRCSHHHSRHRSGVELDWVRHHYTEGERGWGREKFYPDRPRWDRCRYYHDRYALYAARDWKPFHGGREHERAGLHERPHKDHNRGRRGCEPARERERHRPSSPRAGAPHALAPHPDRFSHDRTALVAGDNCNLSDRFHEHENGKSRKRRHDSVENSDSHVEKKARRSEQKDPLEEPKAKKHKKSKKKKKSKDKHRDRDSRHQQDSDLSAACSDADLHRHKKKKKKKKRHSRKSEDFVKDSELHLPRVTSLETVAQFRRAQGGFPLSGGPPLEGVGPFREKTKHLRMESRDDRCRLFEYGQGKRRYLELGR
Put shortly:
(§1)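 Labelled DUBs from HEK293T lysate were NeutrAvidin-enriched, digested with LysC and trypsin, and run by diaPASEF LC-MS/MS. Before that, each 495 µg sample in Tris/CHAPS/IGEPAL buffer with protease inhibitors was treated in triplicate with fragment at 200 µM or vehicle for 3 h, then with Biotin-Ahx-Ub-VS at 0.5 µM final for 1 h. Values are average log2 ratios of fragment over vehicle by unpaired t-test, based on global-median-normalised Spectronaut label-free quantities from proteins with ≥2 unique peptides.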

The target in another experiment is USP46 (UniProt P62068). Put shortly: as §1
Chain of USP46 (P62068 whole entry): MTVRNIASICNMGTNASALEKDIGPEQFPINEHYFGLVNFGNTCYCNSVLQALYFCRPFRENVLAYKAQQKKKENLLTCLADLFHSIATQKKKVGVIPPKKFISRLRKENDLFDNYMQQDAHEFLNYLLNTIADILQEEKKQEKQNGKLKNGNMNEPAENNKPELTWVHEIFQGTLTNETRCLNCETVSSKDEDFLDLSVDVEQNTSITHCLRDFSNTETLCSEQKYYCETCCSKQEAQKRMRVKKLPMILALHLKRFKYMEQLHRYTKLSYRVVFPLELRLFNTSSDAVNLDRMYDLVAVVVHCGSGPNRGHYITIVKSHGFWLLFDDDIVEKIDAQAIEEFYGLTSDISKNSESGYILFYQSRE
The next experiment has as its target T2, USP47 (UniProt Q96K76).
T2 sequence (whole entry): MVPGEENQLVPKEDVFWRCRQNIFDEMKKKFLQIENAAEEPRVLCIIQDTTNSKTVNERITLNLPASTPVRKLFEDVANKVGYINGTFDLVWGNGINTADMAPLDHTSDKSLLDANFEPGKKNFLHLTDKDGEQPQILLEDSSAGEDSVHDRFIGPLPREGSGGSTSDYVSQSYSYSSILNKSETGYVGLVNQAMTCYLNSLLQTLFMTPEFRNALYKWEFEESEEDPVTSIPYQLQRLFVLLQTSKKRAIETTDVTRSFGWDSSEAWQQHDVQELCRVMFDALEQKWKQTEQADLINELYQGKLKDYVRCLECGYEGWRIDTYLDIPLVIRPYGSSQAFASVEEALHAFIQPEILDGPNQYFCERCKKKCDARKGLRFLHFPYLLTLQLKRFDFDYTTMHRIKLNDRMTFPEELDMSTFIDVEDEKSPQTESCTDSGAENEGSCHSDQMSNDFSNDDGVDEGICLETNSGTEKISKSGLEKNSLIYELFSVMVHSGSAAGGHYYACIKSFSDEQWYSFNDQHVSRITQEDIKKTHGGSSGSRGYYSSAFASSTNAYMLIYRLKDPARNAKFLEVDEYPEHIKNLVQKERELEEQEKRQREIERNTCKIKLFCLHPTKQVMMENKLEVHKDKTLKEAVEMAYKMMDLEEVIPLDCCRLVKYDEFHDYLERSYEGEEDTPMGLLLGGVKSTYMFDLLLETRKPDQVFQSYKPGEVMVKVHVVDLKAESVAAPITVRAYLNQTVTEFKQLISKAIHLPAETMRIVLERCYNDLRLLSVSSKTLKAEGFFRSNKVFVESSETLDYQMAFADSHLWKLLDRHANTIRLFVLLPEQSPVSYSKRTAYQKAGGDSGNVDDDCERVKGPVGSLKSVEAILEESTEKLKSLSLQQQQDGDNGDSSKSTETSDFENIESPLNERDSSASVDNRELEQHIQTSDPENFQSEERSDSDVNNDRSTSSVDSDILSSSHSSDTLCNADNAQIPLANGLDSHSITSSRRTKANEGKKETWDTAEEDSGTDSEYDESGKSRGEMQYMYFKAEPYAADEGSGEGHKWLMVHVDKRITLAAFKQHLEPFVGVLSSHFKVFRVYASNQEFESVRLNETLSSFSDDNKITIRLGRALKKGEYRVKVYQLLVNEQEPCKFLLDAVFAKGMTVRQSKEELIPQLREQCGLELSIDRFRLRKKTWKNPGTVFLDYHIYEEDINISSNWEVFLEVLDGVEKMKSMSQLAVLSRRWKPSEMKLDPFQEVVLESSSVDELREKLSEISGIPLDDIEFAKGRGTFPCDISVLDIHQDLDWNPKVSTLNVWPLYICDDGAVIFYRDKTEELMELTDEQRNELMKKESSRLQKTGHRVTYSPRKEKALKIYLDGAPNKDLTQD
Put shortly:
as §1

The target of another experiment is T3, USP48 (UniProt Q86UV5).
T3 sequence (whole entry): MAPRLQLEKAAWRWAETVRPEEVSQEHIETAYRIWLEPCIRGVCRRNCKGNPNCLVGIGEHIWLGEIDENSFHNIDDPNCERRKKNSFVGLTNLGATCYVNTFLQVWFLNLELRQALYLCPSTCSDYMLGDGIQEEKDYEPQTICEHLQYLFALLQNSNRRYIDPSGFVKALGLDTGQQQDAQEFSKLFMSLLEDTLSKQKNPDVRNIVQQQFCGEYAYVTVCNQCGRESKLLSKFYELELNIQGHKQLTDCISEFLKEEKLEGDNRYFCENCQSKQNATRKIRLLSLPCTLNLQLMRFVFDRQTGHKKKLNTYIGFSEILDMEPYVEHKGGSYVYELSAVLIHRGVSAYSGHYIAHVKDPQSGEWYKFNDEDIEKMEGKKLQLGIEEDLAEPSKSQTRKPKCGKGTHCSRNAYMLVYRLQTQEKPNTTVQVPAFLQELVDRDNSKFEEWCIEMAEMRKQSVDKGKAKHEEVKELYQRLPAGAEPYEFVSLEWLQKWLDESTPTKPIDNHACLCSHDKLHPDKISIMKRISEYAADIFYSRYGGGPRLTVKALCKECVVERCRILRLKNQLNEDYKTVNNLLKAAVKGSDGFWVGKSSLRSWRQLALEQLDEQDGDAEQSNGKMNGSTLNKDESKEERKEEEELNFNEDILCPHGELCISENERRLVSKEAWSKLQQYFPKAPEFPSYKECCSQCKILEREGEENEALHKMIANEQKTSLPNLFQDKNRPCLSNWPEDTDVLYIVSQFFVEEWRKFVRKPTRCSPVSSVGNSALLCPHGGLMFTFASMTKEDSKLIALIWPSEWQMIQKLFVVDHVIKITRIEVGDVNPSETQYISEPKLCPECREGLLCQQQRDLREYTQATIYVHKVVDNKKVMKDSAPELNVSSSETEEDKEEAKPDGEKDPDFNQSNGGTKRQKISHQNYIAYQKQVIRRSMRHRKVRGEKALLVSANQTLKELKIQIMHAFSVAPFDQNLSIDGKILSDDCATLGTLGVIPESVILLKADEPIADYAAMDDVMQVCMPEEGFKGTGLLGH
Put shortly:
as §1

For the next experiment, the target named is T4, USP5 (UniProt P45974).
T4 sequence (whole entry): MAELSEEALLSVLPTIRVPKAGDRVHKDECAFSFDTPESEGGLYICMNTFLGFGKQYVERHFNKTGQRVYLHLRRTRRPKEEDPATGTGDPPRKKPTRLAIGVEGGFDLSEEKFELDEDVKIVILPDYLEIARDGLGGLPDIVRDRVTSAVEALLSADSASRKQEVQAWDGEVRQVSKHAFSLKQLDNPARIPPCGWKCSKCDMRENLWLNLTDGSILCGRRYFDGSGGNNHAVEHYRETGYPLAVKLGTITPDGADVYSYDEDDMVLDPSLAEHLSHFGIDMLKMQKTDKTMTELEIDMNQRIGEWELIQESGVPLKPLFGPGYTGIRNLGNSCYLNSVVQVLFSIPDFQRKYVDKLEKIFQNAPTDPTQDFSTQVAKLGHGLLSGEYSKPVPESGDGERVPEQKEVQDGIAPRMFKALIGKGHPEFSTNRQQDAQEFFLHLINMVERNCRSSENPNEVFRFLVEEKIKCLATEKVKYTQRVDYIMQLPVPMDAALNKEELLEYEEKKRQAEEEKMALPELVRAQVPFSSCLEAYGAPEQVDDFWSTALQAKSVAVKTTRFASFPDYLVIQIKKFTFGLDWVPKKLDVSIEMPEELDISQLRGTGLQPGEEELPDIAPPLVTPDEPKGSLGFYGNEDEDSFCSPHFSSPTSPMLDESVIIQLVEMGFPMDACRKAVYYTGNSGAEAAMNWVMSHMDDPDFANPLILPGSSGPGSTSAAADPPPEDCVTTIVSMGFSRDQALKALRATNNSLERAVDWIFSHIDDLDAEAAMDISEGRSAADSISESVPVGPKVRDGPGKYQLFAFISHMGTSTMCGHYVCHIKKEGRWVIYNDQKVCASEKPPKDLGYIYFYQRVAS
In a few lines: as §1

A further experiment has as its target USP54 (UniProt Q70EL1). Put shortly:
as §1

The target in the next experiment is USP7 (UniProt Q93009). Put shortly:
as §1

For another experiment, the target named is T5, USP8 (UniProt P40818).
T5 sequence (whole entry): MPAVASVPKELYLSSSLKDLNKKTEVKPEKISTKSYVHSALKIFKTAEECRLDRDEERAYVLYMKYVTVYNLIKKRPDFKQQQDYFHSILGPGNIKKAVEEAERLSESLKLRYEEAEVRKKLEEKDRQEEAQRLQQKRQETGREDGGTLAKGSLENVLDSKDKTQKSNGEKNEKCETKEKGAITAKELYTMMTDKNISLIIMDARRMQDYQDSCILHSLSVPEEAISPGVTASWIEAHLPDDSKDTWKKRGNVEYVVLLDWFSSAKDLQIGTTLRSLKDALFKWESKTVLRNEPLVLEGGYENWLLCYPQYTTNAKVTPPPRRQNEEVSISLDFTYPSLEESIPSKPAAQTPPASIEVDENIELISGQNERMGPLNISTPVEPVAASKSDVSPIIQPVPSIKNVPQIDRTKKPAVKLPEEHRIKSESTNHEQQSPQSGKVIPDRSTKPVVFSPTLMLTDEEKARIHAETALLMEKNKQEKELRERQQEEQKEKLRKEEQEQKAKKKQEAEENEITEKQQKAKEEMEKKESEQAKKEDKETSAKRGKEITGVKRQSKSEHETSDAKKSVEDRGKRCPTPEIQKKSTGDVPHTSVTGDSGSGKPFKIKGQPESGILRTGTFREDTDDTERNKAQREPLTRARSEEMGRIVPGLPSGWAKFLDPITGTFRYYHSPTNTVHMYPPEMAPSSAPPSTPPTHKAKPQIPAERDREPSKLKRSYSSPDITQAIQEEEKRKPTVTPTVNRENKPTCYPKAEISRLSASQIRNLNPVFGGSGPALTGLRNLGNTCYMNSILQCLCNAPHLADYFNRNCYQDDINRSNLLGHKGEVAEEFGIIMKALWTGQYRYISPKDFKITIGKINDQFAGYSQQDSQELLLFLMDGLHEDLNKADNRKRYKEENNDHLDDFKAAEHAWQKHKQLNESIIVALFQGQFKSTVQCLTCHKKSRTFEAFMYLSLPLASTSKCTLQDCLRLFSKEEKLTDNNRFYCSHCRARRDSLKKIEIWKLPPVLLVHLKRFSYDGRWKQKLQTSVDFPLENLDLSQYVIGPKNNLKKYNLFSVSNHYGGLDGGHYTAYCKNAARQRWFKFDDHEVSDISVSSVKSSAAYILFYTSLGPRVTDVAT
Put shortly: as §1

The target in another experiment is USP9X (UniProt Q93008). Put shortly: as §1
Chain of USP9X (Q93008 whole entry): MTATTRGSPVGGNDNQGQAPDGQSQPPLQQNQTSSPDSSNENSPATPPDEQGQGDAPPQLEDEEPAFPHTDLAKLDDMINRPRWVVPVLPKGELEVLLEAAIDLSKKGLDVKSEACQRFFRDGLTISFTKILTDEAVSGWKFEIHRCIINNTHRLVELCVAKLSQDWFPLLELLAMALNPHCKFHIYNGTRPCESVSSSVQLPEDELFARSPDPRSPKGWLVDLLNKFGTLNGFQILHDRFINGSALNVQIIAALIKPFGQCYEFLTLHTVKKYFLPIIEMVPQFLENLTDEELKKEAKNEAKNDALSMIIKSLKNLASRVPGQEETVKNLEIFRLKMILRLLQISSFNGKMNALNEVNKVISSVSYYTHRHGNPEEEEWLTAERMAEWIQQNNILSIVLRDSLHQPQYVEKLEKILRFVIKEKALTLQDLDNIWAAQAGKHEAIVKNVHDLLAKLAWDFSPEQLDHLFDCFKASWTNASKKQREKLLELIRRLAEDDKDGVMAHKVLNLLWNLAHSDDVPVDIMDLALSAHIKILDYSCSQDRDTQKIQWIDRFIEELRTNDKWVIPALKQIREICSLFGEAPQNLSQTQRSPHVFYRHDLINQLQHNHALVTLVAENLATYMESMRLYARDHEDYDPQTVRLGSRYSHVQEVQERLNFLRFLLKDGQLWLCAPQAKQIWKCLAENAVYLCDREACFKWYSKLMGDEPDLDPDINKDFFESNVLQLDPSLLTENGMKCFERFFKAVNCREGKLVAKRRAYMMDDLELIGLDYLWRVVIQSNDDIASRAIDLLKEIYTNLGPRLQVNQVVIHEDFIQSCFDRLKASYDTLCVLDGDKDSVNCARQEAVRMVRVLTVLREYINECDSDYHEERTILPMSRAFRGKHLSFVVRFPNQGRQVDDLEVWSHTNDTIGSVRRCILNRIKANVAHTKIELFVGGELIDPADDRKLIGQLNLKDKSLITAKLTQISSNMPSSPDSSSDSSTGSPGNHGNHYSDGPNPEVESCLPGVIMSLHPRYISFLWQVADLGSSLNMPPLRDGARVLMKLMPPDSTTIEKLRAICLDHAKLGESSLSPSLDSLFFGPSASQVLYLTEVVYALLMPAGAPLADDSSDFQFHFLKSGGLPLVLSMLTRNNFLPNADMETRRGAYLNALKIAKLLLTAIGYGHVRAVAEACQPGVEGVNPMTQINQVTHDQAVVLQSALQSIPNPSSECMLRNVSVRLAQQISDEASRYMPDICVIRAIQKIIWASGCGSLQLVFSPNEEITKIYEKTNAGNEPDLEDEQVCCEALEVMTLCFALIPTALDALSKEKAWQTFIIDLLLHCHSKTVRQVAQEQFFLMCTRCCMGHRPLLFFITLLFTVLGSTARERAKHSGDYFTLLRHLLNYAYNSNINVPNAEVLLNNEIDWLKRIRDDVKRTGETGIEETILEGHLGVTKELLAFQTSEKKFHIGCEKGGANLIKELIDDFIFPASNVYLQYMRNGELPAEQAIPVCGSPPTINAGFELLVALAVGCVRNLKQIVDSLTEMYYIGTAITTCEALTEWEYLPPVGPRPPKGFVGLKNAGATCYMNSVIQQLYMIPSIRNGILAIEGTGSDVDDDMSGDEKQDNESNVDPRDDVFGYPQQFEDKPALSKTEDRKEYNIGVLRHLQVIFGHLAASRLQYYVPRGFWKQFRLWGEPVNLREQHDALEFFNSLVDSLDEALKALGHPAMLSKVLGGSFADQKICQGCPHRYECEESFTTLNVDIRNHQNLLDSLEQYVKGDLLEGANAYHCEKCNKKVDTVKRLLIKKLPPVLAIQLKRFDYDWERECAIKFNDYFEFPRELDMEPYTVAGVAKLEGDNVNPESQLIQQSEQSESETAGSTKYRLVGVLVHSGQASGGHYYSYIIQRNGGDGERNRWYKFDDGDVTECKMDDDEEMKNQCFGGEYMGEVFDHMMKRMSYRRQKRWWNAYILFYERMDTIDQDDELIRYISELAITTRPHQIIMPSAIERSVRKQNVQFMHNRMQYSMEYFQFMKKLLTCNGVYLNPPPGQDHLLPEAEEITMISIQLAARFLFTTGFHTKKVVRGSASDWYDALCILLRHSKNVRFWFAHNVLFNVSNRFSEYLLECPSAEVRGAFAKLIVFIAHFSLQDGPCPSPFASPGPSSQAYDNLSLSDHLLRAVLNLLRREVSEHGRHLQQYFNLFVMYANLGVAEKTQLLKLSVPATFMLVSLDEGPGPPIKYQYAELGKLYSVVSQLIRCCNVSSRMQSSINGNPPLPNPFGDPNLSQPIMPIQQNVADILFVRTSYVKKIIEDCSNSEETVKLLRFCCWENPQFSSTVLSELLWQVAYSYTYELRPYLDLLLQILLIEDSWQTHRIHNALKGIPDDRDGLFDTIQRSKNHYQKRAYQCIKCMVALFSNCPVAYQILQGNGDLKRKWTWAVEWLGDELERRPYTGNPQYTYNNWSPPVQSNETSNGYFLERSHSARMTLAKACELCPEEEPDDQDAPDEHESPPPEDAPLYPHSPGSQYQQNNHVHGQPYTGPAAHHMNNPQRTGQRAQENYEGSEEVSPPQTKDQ
Another experiment deals with UniProt O00487. In a few lines: as §1
Chain of UniProt O00487 (O00487 whole entry): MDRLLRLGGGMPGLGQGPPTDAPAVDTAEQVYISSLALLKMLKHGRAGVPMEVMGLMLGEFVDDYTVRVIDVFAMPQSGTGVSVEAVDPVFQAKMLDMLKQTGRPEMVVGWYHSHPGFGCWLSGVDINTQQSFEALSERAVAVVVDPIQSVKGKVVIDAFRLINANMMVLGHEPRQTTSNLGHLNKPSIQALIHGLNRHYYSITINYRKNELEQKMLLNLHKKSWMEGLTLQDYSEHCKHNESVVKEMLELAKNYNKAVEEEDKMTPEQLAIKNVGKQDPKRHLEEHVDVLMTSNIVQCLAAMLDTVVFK

The structures appear in SMILES notation. A number with no mark means an inactive call.

Chain of USP7 (Q93009 whole entry, looked up): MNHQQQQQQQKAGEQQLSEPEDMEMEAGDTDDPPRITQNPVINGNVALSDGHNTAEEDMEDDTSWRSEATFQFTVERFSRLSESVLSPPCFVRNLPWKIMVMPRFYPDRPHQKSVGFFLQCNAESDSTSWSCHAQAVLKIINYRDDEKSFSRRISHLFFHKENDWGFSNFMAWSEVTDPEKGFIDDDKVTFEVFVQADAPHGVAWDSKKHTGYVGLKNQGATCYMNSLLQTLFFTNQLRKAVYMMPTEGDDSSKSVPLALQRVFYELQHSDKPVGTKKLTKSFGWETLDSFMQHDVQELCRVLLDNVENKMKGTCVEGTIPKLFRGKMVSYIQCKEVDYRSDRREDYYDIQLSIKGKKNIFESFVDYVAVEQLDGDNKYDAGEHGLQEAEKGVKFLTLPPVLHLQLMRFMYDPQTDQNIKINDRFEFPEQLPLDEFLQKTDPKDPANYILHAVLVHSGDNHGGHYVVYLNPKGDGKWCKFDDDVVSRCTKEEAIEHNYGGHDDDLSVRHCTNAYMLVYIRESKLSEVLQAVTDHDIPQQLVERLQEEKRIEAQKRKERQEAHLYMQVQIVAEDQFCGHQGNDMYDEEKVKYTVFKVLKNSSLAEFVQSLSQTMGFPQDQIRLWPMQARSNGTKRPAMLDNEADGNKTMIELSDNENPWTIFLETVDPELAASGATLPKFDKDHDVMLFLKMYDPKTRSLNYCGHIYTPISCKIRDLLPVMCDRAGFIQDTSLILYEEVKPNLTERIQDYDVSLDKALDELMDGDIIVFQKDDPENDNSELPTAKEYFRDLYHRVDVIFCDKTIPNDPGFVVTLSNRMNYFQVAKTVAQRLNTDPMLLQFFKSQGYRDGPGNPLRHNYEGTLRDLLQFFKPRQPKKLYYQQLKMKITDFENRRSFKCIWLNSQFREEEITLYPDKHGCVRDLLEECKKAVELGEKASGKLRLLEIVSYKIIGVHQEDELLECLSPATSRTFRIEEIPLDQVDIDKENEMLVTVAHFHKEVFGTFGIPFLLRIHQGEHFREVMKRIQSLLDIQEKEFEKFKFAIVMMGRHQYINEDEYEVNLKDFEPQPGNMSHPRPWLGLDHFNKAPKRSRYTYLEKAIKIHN

As to `Cc1ccc(N(CCC#N)C(=O)CCl)cc1C`, the “log2 ratio of Biotin-Ahx-Ub-VS probe labelling” value with USP42 is -0.126; in the experiment with USP46 it was -0.12; with USP47 it was -0.28; with USP48 it was -1.01 (active); with USP5, 0.408; in the experiment with USP54, -0.137. Moreover, the “log2 ratio of Biotin-Ahx-Ub-VS probe labelling” value was -1.27 (active) with USP7, -0.394 with USP8, -0.324 with USP9X and -0.246 with UniProt O00487.
